# Columns and labels:
# Assay in all cases: DAPPL (digital affinity profiling via proximity ligation, sequencing); 10 mM Tris-HCl pH 7.5, 50 mM NaCl, 1 mM DTT, 4% glycerol, room temperature, 30 min; GST-TFs on glutathione beads, 16-mer random dsDNA library, 0.1% formaldehyde crosslink after washing; high values mean tight binding
# FLI1 = target: T1, FLI1 (Homo sapiens, UniProt Q01543 1-452); settings: protein: recombinant; tags: N-terminal GST; dsDNA, one strand shown
# T1 sequence: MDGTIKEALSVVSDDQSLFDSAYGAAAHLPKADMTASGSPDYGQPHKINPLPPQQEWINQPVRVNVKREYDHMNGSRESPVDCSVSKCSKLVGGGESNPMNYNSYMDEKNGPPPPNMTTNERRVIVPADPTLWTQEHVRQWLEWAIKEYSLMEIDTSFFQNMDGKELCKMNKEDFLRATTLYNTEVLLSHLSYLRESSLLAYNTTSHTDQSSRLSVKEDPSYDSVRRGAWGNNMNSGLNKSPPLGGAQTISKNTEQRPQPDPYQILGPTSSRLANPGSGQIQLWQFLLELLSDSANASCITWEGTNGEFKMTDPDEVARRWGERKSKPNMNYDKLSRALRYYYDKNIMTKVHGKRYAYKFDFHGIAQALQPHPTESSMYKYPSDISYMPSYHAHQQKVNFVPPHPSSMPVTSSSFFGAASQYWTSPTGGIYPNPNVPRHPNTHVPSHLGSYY
# Procedure, shortened: (§1)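 The binding signal reported is, for every hexamer, its read frequency for a factor over its read frequency for the tag-only sample. Reads came from pools of yeast-expressed, GST-fused human transcription factors on glutathione beads, barcoded with DNA and mixed with that sample, which were incubated with 200 nmole of a random double-stranded 16-mer DNA library in Tris/NaCl/DTT/glycerol buffer at room temperature for 30 min. After washing, the pools were crosslinked with 0.1% formaldehyde, proximity-ligated with BsaI/T4 ligase for 1 h at 37 °C, PCR-amplified and sequenced on an Illumina NextSeq500.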
# ELK1 = target: T2, ELK1 (Homo sapiens, UniProt P19419 1-428); settings: protein: recombinant; tags: N-terminal GST; dsDNA, one strand shown
# T2 sequence: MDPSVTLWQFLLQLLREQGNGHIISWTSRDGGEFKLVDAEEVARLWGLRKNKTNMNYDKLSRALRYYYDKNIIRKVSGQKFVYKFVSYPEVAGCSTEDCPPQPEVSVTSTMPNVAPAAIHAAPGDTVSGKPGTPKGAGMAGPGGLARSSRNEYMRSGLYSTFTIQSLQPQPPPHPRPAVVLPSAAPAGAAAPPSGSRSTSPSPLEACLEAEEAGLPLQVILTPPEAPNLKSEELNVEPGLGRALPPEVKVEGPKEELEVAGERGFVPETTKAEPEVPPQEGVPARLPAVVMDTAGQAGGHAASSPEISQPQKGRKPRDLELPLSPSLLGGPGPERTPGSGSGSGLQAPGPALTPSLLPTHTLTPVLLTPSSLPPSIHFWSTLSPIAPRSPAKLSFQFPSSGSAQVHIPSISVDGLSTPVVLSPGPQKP
# Procedure, shortened: as §1
# GABPA = target: T3, GABPA (Homo sapiens, UniProt Q06546 1-454); settings: protein: recombinant; tags: N-terminal GST; dsDNA, one strand shown
# T3 sequence: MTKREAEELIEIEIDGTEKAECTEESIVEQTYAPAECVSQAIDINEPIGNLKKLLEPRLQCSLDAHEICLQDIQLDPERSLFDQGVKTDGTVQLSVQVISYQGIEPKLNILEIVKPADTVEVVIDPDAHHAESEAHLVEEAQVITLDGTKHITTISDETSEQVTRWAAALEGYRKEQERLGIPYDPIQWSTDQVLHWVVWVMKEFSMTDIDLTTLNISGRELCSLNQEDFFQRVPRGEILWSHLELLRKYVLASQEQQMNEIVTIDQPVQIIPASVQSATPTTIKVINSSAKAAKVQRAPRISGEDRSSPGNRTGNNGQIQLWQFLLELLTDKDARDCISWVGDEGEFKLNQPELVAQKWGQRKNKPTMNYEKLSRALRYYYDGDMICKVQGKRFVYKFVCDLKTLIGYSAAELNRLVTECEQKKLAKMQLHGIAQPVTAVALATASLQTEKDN
# Procedure, shortened: as §1
# ERG = target: T4, ERG (Homo sapiens, UniProt P11308 1-479); settings: protein: recombinant; tags: N-terminal GST; dsDNA, one strand shown
# T4 sequence: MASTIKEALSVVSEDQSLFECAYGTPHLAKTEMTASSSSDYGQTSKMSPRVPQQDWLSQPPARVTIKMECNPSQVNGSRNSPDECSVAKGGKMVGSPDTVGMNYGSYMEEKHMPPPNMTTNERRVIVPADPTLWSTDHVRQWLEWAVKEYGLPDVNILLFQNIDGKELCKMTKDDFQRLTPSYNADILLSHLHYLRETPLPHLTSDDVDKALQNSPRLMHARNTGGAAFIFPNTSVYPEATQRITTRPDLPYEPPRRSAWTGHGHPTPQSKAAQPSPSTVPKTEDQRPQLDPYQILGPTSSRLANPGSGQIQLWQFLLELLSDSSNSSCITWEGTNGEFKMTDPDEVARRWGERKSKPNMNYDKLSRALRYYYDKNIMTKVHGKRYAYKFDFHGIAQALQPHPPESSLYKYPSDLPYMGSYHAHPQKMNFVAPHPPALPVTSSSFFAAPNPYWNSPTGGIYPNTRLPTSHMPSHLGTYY
# Procedure, shortened: as §1
# ELF1 = ELF1 (Homo sapiens, UniProt P32519 1-619); settings: protein: recombinant; tags: N-terminal GST; dsDNA, one strand shown
# Chain of ELF1 (P32519 whole entry): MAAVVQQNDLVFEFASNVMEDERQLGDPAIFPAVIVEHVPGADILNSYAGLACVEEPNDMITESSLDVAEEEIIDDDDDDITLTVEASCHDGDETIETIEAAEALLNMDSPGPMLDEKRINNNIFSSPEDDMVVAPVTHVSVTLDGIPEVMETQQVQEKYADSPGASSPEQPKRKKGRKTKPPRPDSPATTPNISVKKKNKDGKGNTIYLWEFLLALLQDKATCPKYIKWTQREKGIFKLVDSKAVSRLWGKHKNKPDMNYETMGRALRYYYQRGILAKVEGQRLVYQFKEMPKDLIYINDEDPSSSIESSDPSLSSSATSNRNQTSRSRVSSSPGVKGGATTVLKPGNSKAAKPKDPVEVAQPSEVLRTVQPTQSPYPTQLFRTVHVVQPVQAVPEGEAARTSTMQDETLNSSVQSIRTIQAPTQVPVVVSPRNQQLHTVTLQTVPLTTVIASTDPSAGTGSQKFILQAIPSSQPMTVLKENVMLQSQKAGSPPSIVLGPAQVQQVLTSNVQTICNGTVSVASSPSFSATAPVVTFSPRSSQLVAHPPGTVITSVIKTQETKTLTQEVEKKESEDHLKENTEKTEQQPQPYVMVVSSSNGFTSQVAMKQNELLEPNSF
# Procedure, shortened: as §1
# EHF = target: T5, EHF (Homo sapiens, UniProt Q9NZC4 1-300); settings: protein: recombinant; tags: N-terminal GST; dsDNA, one strand shown
# T5 sequence: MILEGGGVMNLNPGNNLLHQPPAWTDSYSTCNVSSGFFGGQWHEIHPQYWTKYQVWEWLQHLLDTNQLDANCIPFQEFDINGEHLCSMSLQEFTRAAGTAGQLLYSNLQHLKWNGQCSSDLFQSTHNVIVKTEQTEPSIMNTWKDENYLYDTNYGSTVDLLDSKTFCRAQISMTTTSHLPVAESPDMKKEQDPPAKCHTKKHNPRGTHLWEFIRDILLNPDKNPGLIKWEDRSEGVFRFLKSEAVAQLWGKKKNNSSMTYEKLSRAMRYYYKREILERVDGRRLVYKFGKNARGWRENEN
# Procedure, shortened: as §1
# SPI1 = SPI1 (Homo sapiens, UniProt P17947 1-270); settings: protein: recombinant; tags: N-terminal GST; dsDNA, one strand shown
# Procedure, shortened: as §1
# SPIB = SPIB (Homo sapiens, UniProt Q01892 1-262); settings: protein: recombinant; tags: N-terminal GST; dsDNA, one strand shown
# Chain of SPIB (Q01892 whole entry): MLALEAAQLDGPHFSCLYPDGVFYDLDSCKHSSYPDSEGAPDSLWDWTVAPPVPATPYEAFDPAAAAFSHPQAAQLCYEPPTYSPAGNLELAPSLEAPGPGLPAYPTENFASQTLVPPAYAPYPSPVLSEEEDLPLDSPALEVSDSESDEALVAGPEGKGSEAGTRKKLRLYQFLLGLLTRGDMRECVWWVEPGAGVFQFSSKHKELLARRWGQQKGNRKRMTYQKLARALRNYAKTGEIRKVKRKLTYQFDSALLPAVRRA
# Procedure, shortened: as §1
# ELK3 = target: T6, ELK3 (Homo sapiens, UniProt P41970 1-407); settings: protein: recombinant; tags: N-terminal GST; dsDNA, one strand shown
# T6 sequence: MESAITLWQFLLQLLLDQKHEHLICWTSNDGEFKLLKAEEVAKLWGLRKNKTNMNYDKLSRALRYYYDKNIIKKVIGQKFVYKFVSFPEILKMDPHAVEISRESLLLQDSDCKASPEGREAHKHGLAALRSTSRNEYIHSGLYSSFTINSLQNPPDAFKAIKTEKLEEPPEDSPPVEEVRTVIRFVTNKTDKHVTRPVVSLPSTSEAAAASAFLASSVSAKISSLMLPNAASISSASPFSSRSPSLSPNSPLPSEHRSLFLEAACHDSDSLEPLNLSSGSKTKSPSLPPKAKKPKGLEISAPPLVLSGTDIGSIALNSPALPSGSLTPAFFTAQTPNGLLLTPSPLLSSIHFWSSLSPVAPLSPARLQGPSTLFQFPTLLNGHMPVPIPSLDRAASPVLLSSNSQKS
# Procedure, shortened: as §1
# FEV = target: T7, FEV (Homo sapiens, UniProt Q99581 1-238); settings: protein: recombinant; tags: N-terminal GST; dsDNA, one strand shown
# T7 sequence: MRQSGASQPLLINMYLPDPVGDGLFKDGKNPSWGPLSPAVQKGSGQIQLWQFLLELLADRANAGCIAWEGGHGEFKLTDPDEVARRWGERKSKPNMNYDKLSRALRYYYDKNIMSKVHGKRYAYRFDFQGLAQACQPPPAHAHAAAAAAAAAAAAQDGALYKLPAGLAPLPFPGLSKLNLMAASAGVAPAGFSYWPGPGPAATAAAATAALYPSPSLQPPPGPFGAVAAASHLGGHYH
# Procedure, shortened: as §1
# ETV5 = ETV5 (Homo sapiens, UniProt P41161 1-510); settings: protein: recombinant; tags: N-terminal GST; dsDNA, one strand shown
# Chain of ETV5 (P41161 whole entry): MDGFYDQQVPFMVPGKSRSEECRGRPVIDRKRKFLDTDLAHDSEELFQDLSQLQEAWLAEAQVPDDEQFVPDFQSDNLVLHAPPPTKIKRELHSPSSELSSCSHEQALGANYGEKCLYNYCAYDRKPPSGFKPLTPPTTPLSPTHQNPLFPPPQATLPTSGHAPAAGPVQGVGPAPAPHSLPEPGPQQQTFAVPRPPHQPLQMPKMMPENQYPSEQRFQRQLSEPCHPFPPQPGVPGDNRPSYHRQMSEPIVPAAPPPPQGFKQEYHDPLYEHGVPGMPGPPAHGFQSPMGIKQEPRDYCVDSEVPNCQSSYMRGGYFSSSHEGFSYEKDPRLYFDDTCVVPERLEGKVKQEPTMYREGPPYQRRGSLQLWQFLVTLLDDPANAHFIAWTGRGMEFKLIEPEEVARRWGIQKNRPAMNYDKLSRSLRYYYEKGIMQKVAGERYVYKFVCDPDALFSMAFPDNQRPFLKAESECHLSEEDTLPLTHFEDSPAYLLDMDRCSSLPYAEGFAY
# Procedure, shortened: as §1
# HSF1 = HSF1 (Homo sapiens, UniProt Q00613 1-529); settings: protein: recombinant; tags: N-terminal GST; chain copies: 3; dsDNA, one strand shown
# Chain of HSF1 (Q00613 whole entry): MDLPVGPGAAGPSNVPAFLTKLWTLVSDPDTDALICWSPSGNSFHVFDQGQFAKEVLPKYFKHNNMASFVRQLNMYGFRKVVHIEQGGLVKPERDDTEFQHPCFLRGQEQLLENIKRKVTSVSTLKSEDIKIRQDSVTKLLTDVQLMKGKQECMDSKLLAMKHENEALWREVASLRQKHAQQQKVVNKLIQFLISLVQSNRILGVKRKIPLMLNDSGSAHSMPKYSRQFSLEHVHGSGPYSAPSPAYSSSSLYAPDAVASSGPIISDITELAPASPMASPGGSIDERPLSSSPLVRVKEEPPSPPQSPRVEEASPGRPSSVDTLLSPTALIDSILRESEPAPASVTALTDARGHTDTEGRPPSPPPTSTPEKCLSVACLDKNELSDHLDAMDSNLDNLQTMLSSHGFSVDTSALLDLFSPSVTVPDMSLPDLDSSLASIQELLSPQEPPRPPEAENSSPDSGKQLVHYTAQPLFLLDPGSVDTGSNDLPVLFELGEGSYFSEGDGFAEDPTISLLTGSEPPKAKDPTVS
# Procedure, shortened: as §1
# SPIC = target: T8, SPIC (Homo sapiens, UniProt Q8N5J4 1-248); settings: protein: recombinant; tags: N-terminal GST; dsDNA, one strand shown
# T8 sequence: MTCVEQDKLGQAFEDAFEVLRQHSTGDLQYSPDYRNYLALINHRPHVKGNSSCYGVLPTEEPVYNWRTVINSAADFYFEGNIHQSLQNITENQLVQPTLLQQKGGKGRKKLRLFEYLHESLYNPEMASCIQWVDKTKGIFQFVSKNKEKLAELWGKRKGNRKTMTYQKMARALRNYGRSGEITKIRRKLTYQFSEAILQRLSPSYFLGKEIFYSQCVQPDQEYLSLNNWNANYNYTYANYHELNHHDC
# Procedure, shortened: as §1
# ELF4 = ELF4 (Homo sapiens, UniProt Q99607 1-663); settings: protein: recombinant; tags: N-terminal GST; dsDNA, one strand shown
# Chain of ELF4 (Q99607 whole entry): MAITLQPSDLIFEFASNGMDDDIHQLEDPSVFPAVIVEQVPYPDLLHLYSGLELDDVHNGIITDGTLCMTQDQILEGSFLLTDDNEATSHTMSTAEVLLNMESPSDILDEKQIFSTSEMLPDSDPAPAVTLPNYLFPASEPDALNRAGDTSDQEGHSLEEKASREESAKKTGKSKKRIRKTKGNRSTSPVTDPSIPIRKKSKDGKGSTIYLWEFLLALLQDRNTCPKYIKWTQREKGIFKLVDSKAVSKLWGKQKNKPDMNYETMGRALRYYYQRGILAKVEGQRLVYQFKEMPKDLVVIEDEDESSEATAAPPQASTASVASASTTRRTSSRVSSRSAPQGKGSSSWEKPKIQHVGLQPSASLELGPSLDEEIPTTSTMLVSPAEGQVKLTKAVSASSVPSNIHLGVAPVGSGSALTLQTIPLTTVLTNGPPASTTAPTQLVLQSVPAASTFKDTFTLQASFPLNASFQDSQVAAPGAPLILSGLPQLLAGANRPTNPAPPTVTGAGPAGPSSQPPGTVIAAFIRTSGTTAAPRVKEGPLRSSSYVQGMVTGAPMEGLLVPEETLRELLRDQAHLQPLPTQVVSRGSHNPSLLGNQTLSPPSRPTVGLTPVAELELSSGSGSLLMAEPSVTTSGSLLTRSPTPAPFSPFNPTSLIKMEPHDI
# Procedure, shortened: as §1
# ELK4 = target: T9, ELK4 (Homo sapiens, UniProt P28324-2 1-405); settings: protein: recombinant; tags: N-terminal GST; dsDNA, one strand shown
# T9 sequence: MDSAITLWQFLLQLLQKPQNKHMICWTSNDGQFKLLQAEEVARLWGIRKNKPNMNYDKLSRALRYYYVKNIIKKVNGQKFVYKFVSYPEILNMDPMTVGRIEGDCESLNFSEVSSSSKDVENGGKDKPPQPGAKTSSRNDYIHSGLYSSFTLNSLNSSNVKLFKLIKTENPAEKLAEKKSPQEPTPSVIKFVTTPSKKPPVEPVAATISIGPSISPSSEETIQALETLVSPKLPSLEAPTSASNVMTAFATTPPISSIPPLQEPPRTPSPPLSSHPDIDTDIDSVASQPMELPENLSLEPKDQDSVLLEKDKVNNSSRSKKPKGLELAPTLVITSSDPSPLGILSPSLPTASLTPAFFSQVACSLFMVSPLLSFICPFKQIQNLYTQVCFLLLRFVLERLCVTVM
# Procedure, shortened: as §1
# ETV2 = target: T10, ETV2 (Homo sapiens, UniProt O00321 1-342); settings: protein: recombinant; tags: N-terminal GST; dsDNA, one strand shown
# T10 sequence: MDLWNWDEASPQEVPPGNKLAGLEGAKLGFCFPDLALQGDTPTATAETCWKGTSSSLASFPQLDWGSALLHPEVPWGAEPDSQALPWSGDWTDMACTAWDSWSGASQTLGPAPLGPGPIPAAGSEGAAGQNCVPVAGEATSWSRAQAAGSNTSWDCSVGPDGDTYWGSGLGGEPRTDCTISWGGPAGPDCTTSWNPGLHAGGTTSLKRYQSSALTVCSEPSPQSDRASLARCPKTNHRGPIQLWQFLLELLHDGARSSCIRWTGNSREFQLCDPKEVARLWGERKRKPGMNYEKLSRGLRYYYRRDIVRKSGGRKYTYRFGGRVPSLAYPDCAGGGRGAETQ
# Procedure, shortened: as §1
# ELF3 = target: T11, ELF3 (Homo sapiens, UniProt P78545 1-371); settings: protein: recombinant; tags: N-terminal GST; dsDNA, one strand shown
# T11 sequence: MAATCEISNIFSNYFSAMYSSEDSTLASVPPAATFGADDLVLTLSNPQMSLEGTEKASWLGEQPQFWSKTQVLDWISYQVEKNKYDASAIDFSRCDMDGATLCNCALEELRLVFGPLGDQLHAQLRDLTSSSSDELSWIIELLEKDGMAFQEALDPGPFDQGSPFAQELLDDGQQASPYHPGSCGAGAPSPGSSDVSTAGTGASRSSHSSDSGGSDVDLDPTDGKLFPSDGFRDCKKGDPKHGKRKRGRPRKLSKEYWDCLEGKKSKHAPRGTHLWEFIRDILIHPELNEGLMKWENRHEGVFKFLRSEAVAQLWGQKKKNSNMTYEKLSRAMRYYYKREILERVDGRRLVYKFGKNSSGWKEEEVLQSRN
# Procedure, shortened: as §1
# ETV1 = ETV1 (Homo sapiens, UniProt P50549 1-477); settings: protein: recombinant; tags: N-terminal GST; dsDNA, one strand shown
# Chain of ETV1 (P50549 whole entry): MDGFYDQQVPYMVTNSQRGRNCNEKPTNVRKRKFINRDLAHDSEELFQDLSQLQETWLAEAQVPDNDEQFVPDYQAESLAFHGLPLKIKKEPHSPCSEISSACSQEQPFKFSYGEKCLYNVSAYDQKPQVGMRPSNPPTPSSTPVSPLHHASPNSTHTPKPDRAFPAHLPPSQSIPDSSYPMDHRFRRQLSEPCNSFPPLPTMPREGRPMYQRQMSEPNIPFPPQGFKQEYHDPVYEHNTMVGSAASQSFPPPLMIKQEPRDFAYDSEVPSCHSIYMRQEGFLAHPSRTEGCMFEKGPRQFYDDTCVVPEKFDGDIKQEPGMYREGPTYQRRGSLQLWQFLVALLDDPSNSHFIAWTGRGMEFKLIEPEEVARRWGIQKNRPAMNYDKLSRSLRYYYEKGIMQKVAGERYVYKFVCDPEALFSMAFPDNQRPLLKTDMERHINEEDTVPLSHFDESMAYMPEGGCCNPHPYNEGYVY
# Procedure, shortened: as §1
sequence,measurement,setting,value
ATGGAC,binding signal,FLI1,"1.21 fold enrichment (6-mer frequency, TF over GST control)"
same,binding signal,ELK1,"1.22 fold enrichment (6-mer frequency, TF over GST control)"
same,binding signal,GABPA,"1.21 fold enrichment (6-mer frequency, TF over GST control)"
same,binding signal,ERG,"1.16 fold enrichment (6-mer frequency, TF over GST control)"
same,binding signal,ELF1,"1.26 fold enrichment (6-mer frequency, TF over GST control)"
same,binding signal,EHF,"1.21 fold enrichment (6-mer frequency, TF over GST control)"
same,binding signal,SPI1,"1.25 fold enrichment (6-mer frequency, TF over GST control)"
same,binding signal,SPIB,"1.38 fold enrichment (6-mer frequency, TF over GST control)"
same,binding signal,ELK3,"1.19 fold enrichment (6-mer frequency, TF over GST control)"
same,binding signal,FEV,"1.3 fold enrichment (6-mer frequency, TF over GST control)"
same,binding signal,ETV5,"1.3 fold enrichment (6-mer frequency, TF over GST control)"
same,binding signal,HSF1,"1.01 fold enrichment (6-mer frequency, TF over GST control)"
same,binding signal,SPIC,"1.34 fold enrichment (6-mer frequency, TF over GST control)"
same,binding signal,ELF4,"1.2 fold enrichment (6-mer frequency, TF over GST control)"
same,binding signal,ELK4,"1.17 fold enrichment (6-mer frequency, TF over GST control)"
same,binding signal,ETV2,"1.33 fold enrichment (6-mer frequency, TF over GST control)"
same,binding signal,ELF3,"1.42 fold enrichment (6-mer frequency, TF over GST control)"
same,binding signal,ETV1,"1.18 fold enrichment (6-mer frequency, TF over GST control)"

# — PMC7862700, “An all-to-all approach to the identification of sequence-specific readers for epigenetic DNA modifications on cytosine”
